Results filed as inconclusive are left out. The source made the active and inactive calls. Rule for the calls: active = hit-call score of the fitted dose curve at least 0.9, where 1 is the maximum; inconclusive = response in the unintended direction; inactive = score below 0.9.
Experiment: ACEA_ER_AUC_viability: ACEA Biosciences xCELLigence Real-Time Cell Analysis on Estrogen Receptor Agonism for Viability (AID 2283782);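 note: hit means loss of impedance signal meaning reduced cell growth or viability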
Outline: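 Viability endpoint: reduced impedance area under the curve relative to DMSO, recorded by real-time electrode sensing over ~80 h of continuous exposure. Duplicate plates of T47D in hormone-depleted medium; eight concentrations, 1:4 dilutions, 100 uM maximum.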
In the case of `C=C[C@](C)(O)CC[C@@H]1[C@@]2(C)CCCC(C)(C)[C@@H]2CC[C@@]1(C)O`, the AC50 is reported as 37.6 µM (active). In the case of `CC1(C)[C@H]2CC[C@]1(C)C(=O)C2`, the outcome is reported as “inactive”. With `Cc1ccc([N+](=O)[O-])cc1S(=O)(=O)O` the outcome was “inactive”. In the case of `C=CCCCCCCCCC(=O)OCCCC`, the AC50 is reported as 50 µM (active). For `O=C1CCC(=O)N1Cl`, the outcome was “inactive”. In the case of `O=C1CCCCCCCCCCCCCCCO1`, the outcome is reported as “inactive”. With `O=C1CC2CC1C1CCCC21` (configuration not stated) the outcome was “inactive”. With `Cn1c(=O)[nH]c2ncn(C)c2c1=O` the outcome was “inactive”. For `c1ccc(-c2ccccn2)nc1`, the AC50 was 34.1 µM (active). In the case of `C=C(C)CCO`, the AC50 is reported as 65.9 µM (active). With `Cc1cc(C)c(C)c(O)c1` the outcome was “inactive”. With `CC(CC=O)CCCC(C)(C)O` (configuration not stated) the outcome was “inactive”. With `O=[N+]([O-])C1(Br)COCOC1` the AC50 was 8.14 µM (active). For `Cc1ccc2oc(=O)ccc2c1`, the outcome was “inactive”. With `C/C=C\C/C=C/CCCCCCCCOC(C)=O` the AC50 was 82.3 µM (active). For `CCC(C)(C)C1CCCCC1OC(C)=O` (configuration not stated), the outcome was “inactive”. With `C=CC(C)(CCC=C(C)C)OC(=O)CC(C)C` (configuration not stated) the outcome was “inactive”. With `C=CC(=O)OCCOC(=O)C=C` the AC50 was 32.3 µM (active). For `COC(=O)/C=C\C(=O)O`, the outcome was “inactive”. For `CCc1nccnc1C`, the outcome was “inactive”. For `c1ccc2c(c1)ccc1ncccc12`, the outcome was “inactive”. With `CCCC(C)CCC(C)=O` (configuration not stated) the outcome was “inactive”. With `O=C1CCCC1` the outcome was “inactive”. With `Nc1ccc(Cl)cc1Cl` the AC50 was 29.2 µM (active). With `CCCCCCOC(=O)C(C)CC` (configuration not stated) the AC50 was 66.7 µM (active). For `NC(CO)(CO)CO`, the outcome was “inactive”. For `CCCCCCCCCCc1ccccc1`, the AC50 was 26.2 µM (active). For `Cc1ccc(N)c([N+](=O)[O-])c1`, the outcome was “inactive”. For `CCCCCCCCc1ccc(Nc2ccc(CCCCCCCC)cc2)cc1`, the outcome was “inactive”. In the case of `CC1(C)S[C@@H]2[C@H](NC(=O)COc3ccccc3)C(=O)N2[C@H]1C(=O)O`, the outcome is reported as “inactive”. With `O=C1CCCC(=O)O1` the outcome was “inactive”. For `CC1OC1C1CCC2(C)OC2C1` (configuration not stated), the outcome was “inactive”. In the case of `CC[C@H]1OC(=O)[C@H](C)[C@@H](O[C@H]2C[C@@](C)(OC)[C@@H](O)[C@H](C)O2)[C@H](C)[C@@H](O[C@@H]2O[C@H](C)C[C@H](N(C)C)[C@H]2O)[C@](C)(O)C[C@@H](C)C(=NOCOCCOC)[C@H](C)[C@@H](O)[C@]1(C)O`, the outcome is reported as “inactive”. In the case of `CCC(CC)C(=O)O`, the outcome is reported as “inactive”. In the case of `FC(F)(F)C(=NOCC1OCCO1)c1ccc(Cl)cc1`, the AC50 is reported as 74.9 µM (active). For `Cc1ccc(OC(=O)CC(C)C)cc1`, the AC50 was 73.8 µM (active). For `O=C1C=CC(=O)O1`, the outcome was “inactive”.
